Bioassay records (PubChem BioAssay)
Compounds with a hit are over-represented: about 11% of the library has one in this group of screens.
IMPase Li inh: cell-permeable IMPase inhibitors with lithium potentiation; CHO-M1 cells, IP1 TR-FRET (IP-One), carbachol + lithium; Potency, µM (top dose mostly 59.4 µM), actives largely listed as inhibitors; hit rate 0.35% among 210,000; AID 1457;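 note: IP1 builds up when IMPase is blocked and the TR-FRET signal falls; nearly all actives have a fitted effect of over 50% in size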
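CHO cells stably expressing M1 receptor (2000/well, cultured 16–30 h) treated 30 min at 37C with compound plus low lithium. Cytosolic IP1 by TR-FRET (665/620 ratio and 620 channel) after 10 min lysis; AC50 by Hill fit.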
PNC assembly inh: blocks assembly of the perinucleolar compartment; PC3M PTB-GFP, PNC prevalence imaging, 16 h; active compounds read low; activity change (PNC), negative = inhibition, % at 10 µM; hit rate 3.1% among 140,000; AID 2417;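 active = readout at or below -70, meaning at least 70% loss of cells showing the perinucleolar compartment, a nuclear body marking cancer cells; inconclusive = readout between -30 and a set limit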
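PC3M cells stably expressing PTB-GFP, 750–1000 cells/well, treated 16 h at 37 °C with compound (23 nl of library stock), in duplicate. After paraformaldehyde fixation and Hoechst stain, imaged at 20x; PNC prevalence scored by image analysis.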
ALOX12 inhib: inhibitors of human 12-lipoxygenase (ALOX12); Potency, µM (series often up to 57.1 µM), actives largely listed as inhibitors; hit rate 0.12% among 150,000; purified 12-hLO, xylenol orange hydroperoxide absorbance; P18054; note: nearly all actives have a fitted effect of over 55% in size
Target sequence (P18054 whole entry, looked up): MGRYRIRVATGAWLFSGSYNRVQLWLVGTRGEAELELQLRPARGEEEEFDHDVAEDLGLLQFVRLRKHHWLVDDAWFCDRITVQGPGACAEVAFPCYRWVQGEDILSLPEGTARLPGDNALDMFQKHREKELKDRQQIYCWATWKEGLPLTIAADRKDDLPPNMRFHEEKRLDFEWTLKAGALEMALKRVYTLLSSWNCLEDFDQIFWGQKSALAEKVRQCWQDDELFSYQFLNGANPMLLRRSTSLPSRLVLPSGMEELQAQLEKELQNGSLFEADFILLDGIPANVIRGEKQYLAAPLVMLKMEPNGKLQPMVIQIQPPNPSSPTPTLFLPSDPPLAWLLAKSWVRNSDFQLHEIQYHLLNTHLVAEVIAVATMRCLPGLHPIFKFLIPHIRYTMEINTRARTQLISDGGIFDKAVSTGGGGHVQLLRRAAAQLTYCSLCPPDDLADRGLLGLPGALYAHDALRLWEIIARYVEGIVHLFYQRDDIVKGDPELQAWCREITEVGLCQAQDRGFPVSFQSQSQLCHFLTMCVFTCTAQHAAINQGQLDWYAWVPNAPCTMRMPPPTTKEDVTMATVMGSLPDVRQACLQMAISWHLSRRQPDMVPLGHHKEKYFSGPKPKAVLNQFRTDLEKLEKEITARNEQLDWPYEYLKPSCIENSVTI
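150 nM 12hLO, 25 mM Hepes pH 7.0 + 0.01% Triton X-100; cpd preinc 15 min RT; 40 uM arachidonic acid, 30 min RT; Fe-XO 30 min; A573/A405 ratio as read-out.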
ALDH1A1 inh: blocks purified human ALDH1A1 activity | Potency, µM (highest dose often 75.3 µM), hits mostly inhibitors | Purified ALDH1A1, NADH fluorescence, propionaldehyde substrate | P00352 | hit rate 7.3% among 220,000; active = well fitted inhibition curve with a large enough effect, not every such curve was filed as active; inconclusive = small, poorly fitted or top-dose-only effect, or another doubt; inactive = no such curve, though single readings can be large or run the other way
IMPase cell inh: IMPase inhibition in cells; CHO-M1 cells, IP1 accumulation, HTRF TR-FRET ratio; P97697; 120,000 tested, under 10 active; inhibition (IP1 accumulation), % at 46.1 µM; active = well fitted curve in the direction sought with a large enough effect in the signal ratio, not every such curve was filed as active; inconclusive = small, poorly fitted or top-dose-only effect, or a change in a side signal; inactive = no such curve, though single readings can be large or run the other way; the % refers to the signal ratio;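 note: cells stimulated with carbachol in lithium chloride buffer; higher means more IMPase inhibition seen as more IP1 and lower FRET ratio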
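CHO-M1, 2000 cells/well, cultured 16–30 h; cpd up to 46 uM; carbachol (50 uM solution, stimulation buffer w/ 50 mM LiCl, pH 7.4), 30 min 37C; IP-One TR-FRET, 10 min RT; Ex 320/Em 665, 620; Hill-fit AC50.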
HPGD block: HPGD (human) dehydrogenase inhibition | purified HPGD, NADH fluorescence kinetic, PGE2 substrate | P15428 | Potency, µM, most hits filed as inhibitors | hit rate 4.3% among 150,000 | AID 894; active = well fitted inhibition curve with a large enough effect, not every such curve was filed as active; inconclusive = small, poorly fitted or top-dose-only effect, or another doubt; inactive = no such curve, though single readings can be large or run the other way
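NADH formation kinetics: reaction with 30 uM PGE2 and 1 mM NAD+ (final), 20 nM enzyme, Tris-HCl pH 8 with Tween 20, after 15 min compound preincubation at room temperature. Fluorescence change, last versus first of five reads.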
Hits are given with their value; . = inactive; ? = inconclusive; / = no result shown; ! = a repeat was not active; [ ] = remark or other dose. Unless noted, calls come from the whole dose curve; as a rule, active = well fitted curve in the direction sought with a large enough effect; inconclusive = small, poorly fitted or top-dose-only effect, or another doubt; inactive = no such curve, though single readings can be large; an effect the other way counts as inactive or inconclusive.

SMILES	IMPase Li inh	PNC assembly inh	ALOX12 inhib	ALDH1A1 inh	IMPase cell inh	HPGD block
CCc1nnc(NC(=O)c2ccc(S(=O)(=O)N3CCc4ccccc4C3)cc2)s1	.	-85.1	.	.	.	.
Cc1cc(S(=O)(=O)NC2CCCCC2)ccc1OCC(=O)NCc1ccccn1	.	.	.	?	.	16µM
C=CCn1c(SCC(=O)c2ccc(OC)cc2)nnc1-c1cc2cccc(OC)c2o1	.	-123	.	.	.	.
O=C(O)CC1(CC(=O)Nc2ccc3ccccc3c2)CCCCC1	?	.	.	?	.	3.98µM
CCOC(=O)CN1C(=O)C2(OCCCO2)c2ccccc21	.	.	.	8.9µM	.	.
COc1cc(OC)c(NC(c2nnc(-c3ccccc3)o2)c2ccc(F)cc2Cl)cc1Cl (configuration not stated)	/	/	/	/	.	/
Cc1ccc(S(=O)(=O)Nc2ccc(S(=O)(=O)N3CCCC3)cc2)cc1	.	?	.	0.56µM	.	.
CCOc1ccc(C(C)NC(=O)C2CCC2)cc1 (configuration not stated)	.	.	.	.	/	25.1µM
COc1ccc(C(=O)N2CCC[C@@]3(CCN(Cc4nccs4)C3)C2)cc1	.	/	.	8.91µM	/	.
CN1CC=C2C(C#N)=C(N)C(C#N)(C#N)[C@H](c3cccc(Cl)c3)C2C1 (some centres not stated)	.	?	?	?	.	?
CCC1Oc2ccccc2N(CC(=O)Nc2ccc3c(c2)OCCO3)C1=O (configuration not stated)	.	-94.1	.	.	.[1.84 µM]	.
CCCSc1nc(-c2ccc(OC)cc2)cc(-c2ccccc2OC)c1C#N	/	/	/	/	.	/
N[C@@H](CSCc1ccc(I)cc1)C(=O)O	.	/	.[11.4 µM]	.[13.5 µM]	/	.
Clc1ccc(C2=NNC(=NCC3CCCO3)SC2)cc1 (configuration not stated)	.	.	.	8.9µM	.	?
CCCN1C(=O)C(O)(C2COC(C)(C)CC2=O)c2ccccc21 (configuration not stated)	.	/	/	0.355µM	/	/
COc1ccc(C(O)C2=CCCC2=O)cc1 (configuration not stated)	.	/	/	.	/	.
COC(=O)/C=C/S(=O)(=O)c1ccc(NC(C)=O)cc1	.	.	.	0.32µM	.	.
CCCCC/C=C\C/C=C\CCCCCCCC(=O)NC(C)C(=O)O (configuration not stated)	.	/	.	.	/	.
Cc1ccc2c(c1)C(=O)C(=O)N2CCCOc1ccccc1C	.	/	/	.	/	/
COc1ccccc1NS(=O)(=O)c1ccc(Cl)c(NC(=O)C(C)N2C(=O)c3ccccc3C2=O)c1 (configuration not stated)	.	.	.	18µM	/	.
CC(C)[C@@H](CC(=O)N[C@@H]1CCCC[C@H]1C(=O)N[C@H](CC(=O)N[C@@H](CCC(=O)O)CC(=O)O)Cc1ccccc1)NC(=O)C[C@H](Cc1ccccc1)NC(=O)[C@@H]1CCCC[C@H]1N	.	/	.	.	/	.
C[C@@H](C(=O)NCc1cccc2ccccc12)[C@H]1C[C@]1(C)[C@H](NC(=O)OCc1ccccc1)c1ccccc1	.	/	.	?	/	?
CCCOc1ccc(CSc2nnc(CCC)n2N)cc1	.	.	.	.	.	.
C=CCn1c(SCC(=O)c2ccccc2)nnc1-c1ccc2c(c1)OCO2	.	.	.	25µM	.	5.6µM
CSC1=N/C(=C\c2cccc(F)c2)C(=O)S1	.	.	.	?	.	.
SMILES	IMPase Li inh	PNC assembly inh	ALOX12 inhib	ALDH1A1 inh	IMPase cell inh	HPGD block
O=C(O)C1CCCN1S(=O)(=O)c1ccc2ccccc2c1 (configuration not stated)	.	-100	.	.	.	?
Cc1ccc(OCCN2C(=O)c3ccccc3C2=O)c(C)c1	.	.	.	.	.	22µM
Cc1c(Cc2ccc3c(c2)OCO3)sc(NC(=O)c2cccc3ccccc23)c1C(N)=O	.	.	.	14.1µM	/	14.1µM
OCCCC1CCCN(Cc2cn[nH]c2-c2ccc(F)cc2F)C1 (configuration not stated)	.	/	/	.	/	/
Cc1ccc2cc(CN(CCO)Cc3nnnn3Cc3ccc(F)cc3)c(=O)[nH]c2c1	.	?	.	20µM	.	.
Cc1cccc(Nc2c(-c3cccs3)nc3nc(C)cc(C)n23)c1	/	/	/	/	.	/
Cc1ccc(OCCOc2ccc(Cl)cc2Cl)c([N+](=O)[O-])n1	.	.	.	.	/	32µM
O=C(O)C1CC=CCC1C(=O)Nc1cccnc1 (configuration not stated)	.	/	/	.	/	/
CC(C)C(c1nnnn1C1CCCC1)N(C)C1CCCCC1 (configuration not stated)	.	.	.	28.2µM	.	.
COc1ccc(NC(=O)Cc2coc3cc(C)c(C(C)C)cc23)cc1S(=O)(=O)N1CCOCC1	.	?	.	22µM	.	.
O=C(O)CCc1ccc(-c2cccs2)n1-c1ccc(C(=O)O)cc1	.	.	.	12.6µM	.	.
COc1ccccc1C(CCN(Cc1cccs1)C(C)=O)c1ccco1 (configuration not stated)	/	.	.	8.91µM	.	/
CC(OC(=O)/C=C/c1ccco1)C(=O)Nc1cccc([N+](=O)[O-])c1 (configuration not stated)	.	-84	.	?	.	?
CCCCOCCOCCSC#N	.	/	.	.	/	.
C=CCNC(=S)Nc1cc(S(=O)(=O)N2CCOCC2)ccc1-n1cncn1	.	.	.	4.47µM	.	.
Cc1cc(OCc2nc(N)nc(N)c2-c2ccc(Cl)c(Cl)c2)ccc1[N+](=O)[O-]	.	/	.[11.4 µM]	.[13.5 µM]	/	.
